ssDAF12 agonist: activators of S. stercoralis DAF-12 nuclear receptor; HEK293 ssDAF-12/GRIP1 lit1-tk-luc reporter, luminescence; % of 3 µM dafachronic acid response; activation, % at 6.8 µM; 370,000 tested, 1% active;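 active = activation above the mean over all tested compounds plus 3 SD, cut at about 0.9% in these data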
DAX1 inh-1: inhibitors of human orphan nuclear receptor DAX1 (NR0B1); P51843; HEK293 Gal4-DAX1 luciferase reporter, luminescence; inhibition, % at 6.75 µM; 340,000 tested, 0.99% active;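 active = inhibition above the mean over all tested compounds plus 3 SD, cut at about 4.2% in these data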;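 note: inhibition shows as a rise in luminescence from relieved DAX1 repression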
Target sequence (P51843 207-470 limits assumed): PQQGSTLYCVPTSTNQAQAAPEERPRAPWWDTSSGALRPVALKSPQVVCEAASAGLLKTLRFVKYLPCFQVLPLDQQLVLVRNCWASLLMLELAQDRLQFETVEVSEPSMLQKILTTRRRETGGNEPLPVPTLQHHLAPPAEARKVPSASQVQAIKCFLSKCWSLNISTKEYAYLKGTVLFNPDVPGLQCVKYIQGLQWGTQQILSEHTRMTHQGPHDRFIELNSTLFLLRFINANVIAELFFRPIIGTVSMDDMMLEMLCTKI
DAX1 inh-2: blocks DAX1 repression of SF-1 activated StAR promoter; 370,000 tested, 1.1% active; HEK293T StAR-luciferase reporter, SF-1/DAX-1 repression relief; inhibition, % at 6.8 µM;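 active = inhibition above the mean over all tested compounds plus 3 SD, cut at about 3.6% in these data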;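 note: higher inhibition means more luminescence from relief of DAX-1 repression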
SMARCA2 act: SMARCA2 function activation, primary screen | MG213 cells, MMTV-luciferase reporter, dexamethasone, overnight | activation, % at 9.1 µM | 370,000 tested, 1% active | AID 652017; in the data active = activation above about 7.8%
hgDAF-12 ag: agonists of H. glycines DAF-12 nuclear receptor; AID 687014; 370,000 tested, 1.8% active; activation, % at 6.8 µM; HEK293 GAL4-hgDAF12 UAS-luciferase reporter, agonist luminescence; normalized to butyrate control;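 active = activation above a cutoff set at the mean of all screened compounds plus 3 SD, cut at about 10% in these data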
hcDAF-12 act: activators of H. contortus DAF-12 nuclear receptor; HEK293 hcDAF-12 lit1-tk-luc reporter, luminescence; 0% DMSO, 100% Δ7-dafachronic acid; activation, % at 6.8 µM; 370,000 tested, 1.4% active;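 active = activation above the mean of all tested compounds plus 3 SD, cut at about 5.5% in these data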
Numbers stand for hits. Most compounds without a hit are left out; they make up all but 4.8% or so of the library.

How did Oc1ccc(/C=N/Nc2ncnc3nc[nH]c23)cc1 do in these assays?
ssDAF12 agonist: inactive; DAX1 inh-1: inactive; DAX1 inh-2: inactive; SMARCA2 act: inactive; hgDAF-12 ag: inactive; hcDAF-12 act: inactive

What do the screens show for `COC(=O)c1c(N)nc(C)n1-c1ccc(OC)cc1`?
ssDAF12 agonist: inactive; DAX1 inh-1: inactive; DAX1 inh-2: inactive; SMARCA2 act: inactive; hgDAF-12 ag: inactive; hcDAF-12 act: inactive

What do the screens show for `N/C(=N\OC(=O)COc1cc(Cl)c(Cl)cc1Cl)c1ccncc1`?
ssDAF12 agonist: inactive; DAX1 inh-2: inactive; SMARCA2 act: inactive; hgDAF-12 ag: inactive; hcDAF-12 act: inactive

How did Cc1ccc(S(=O)(=O)N2CCN(C(=O)COC(=O)/C=C/c3ccccc3)CC2)c(C)c1 do in these assays?
ssDAF12 agonist: inactive; DAX1 inh-1: inactive; DAX1 inh-2: inactive; SMARCA2 act: inactive; hgDAF-12 ag: inactive; hcDAF-12 act: inactive

How did COc1ccc(N=Cc2oc3ccc4ccccc4c3c2O)cc1 do in these assays?
ssDAF12 agonist: 1.2; DAX1 inh-1: inactive; DAX1 inh-2: inactive; SMARCA2 act: inactive; hgDAF-12 ag: inactive; hcDAF-12 act: inactive

How did COCc1nnc(NC(=O)c2cccc(NC(=O)C(C)C)c2)s1 do in these assays?
ssDAF12 agonist: inactive; DAX1 inh-1: inactive; DAX1 inh-2: inactive; SMARCA2 act: inactive; hgDAF-12 ag: inactive; hcDAF-12 act: inactive

How did COc1cccc(CN(c2ccccc2C(=O)O)S(=O)(=O)c2ccc(C)cc2)c1 do in these assays?
ssDAF12 agonist: inactive; DAX1 inh-1: inactive; DAX1 inh-2: inactive; SMARCA2 act: inactive; hgDAF-12 ag: inactive; hcDAF-12 act: inactive

How did Cc1ccsc1C(=O)N1CCc2ccccc2C1 do in these assays?
ssDAF12 agonist: inactive; DAX1 inh-1: inactive; DAX1 inh-2: inactive; SMARCA2 act: inactive; hgDAF-12 ag: inactive; hcDAF-12 act: inactive

Results for Cc1cc(C)n(/N=C/c2c[nH]c3ccccc23)c(=O)c1 ?
ssDAF12 agonist: inactive; DAX1 inh-1: inactive; DAX1 inh-2: inactive; SMARCA2 act: inactive; hgDAF-12 ag: inactive; hcDAF-12 act: 6.5

How did Cn1c(=NC(=O)c2ccccc2[N+](=O)[O-])sc2cccc(F)c21 do in these assays?
ssDAF12 agonist: inactive; DAX1 inh-1: inactive; DAX1 inh-2: inactive; SMARCA2 act: inactive; hgDAF-12 ag: 13; hcDAF-12 act: inactive

Results for CCN(CC(=O)NCc1cccs1)C(=O)c1ccc(NS(=O)(=O)c2cccc([N+](=O)[O-])c2)cc1 ?
ssDAF12 agonist: inactive; DAX1 inh-1: 4.8; DAX1 inh-2: inactive; SMARCA2 act: inactive; hgDAF-12 ag: inactive; hcDAF-12 act: inactive

What do the screens show for `Cc1ccc(NCc2nnc(SCC(=O)Nc3cccc(O)c3)n2CC2CCCO2)c(C)c1` (centres undefined)?
ssDAF12 agonist: inactive; DAX1 inh-1: inactive; DAX1 inh-2: inactive; SMARCA2 act: inactive; hgDAF-12 ag: inactive; hcDAF-12 act: inactive

Results for O=C(NCCCN1CCOCC1)c1ccc2nc(Cc3ccccc3F)oc2c1 ?
ssDAF12 agonist: inactive; DAX1 inh-1: inactive; DAX1 inh-2: 4.2; SMARCA2 act: inactive; hgDAF-12 ag: inactive; hcDAF-12 act: inactive

What do the screens show for `O=C(NC1CCCCC1)c1ccc(-c2cn[nH]c2)c2ccoc12`?
ssDAF12 agonist: inactive; DAX1 inh-2: inactive; SMARCA2 act: inactive; hgDAF-12 ag: 13; hcDAF-12 act: inactive

What do the screens show for `C(#Cc1ccc2c(c1)COc1c3ccccc3nn1-2)c1ccccc1`?
ssDAF12 agonist: inactive; DAX1 inh-1: inactive; DAX1 inh-2: inactive; SMARCA2 act: inactive; hgDAF-12 ag: inactive; hcDAF-12 act: inactive

Results for O=C1CCNc2c(Cl)cccc21 ?
ssDAF12 agonist: inactive; DAX1 inh-1: inactive; DAX1 inh-2: inactive; SMARCA2 act: inactive; hgDAF-12 ag: inactive; hcDAF-12 act: inactive

How did COc1ccc(S(=O)(=O)N2CCCCC2)cc1NC(=O)CN1C(=O)NC(C)(C2CC2)C1=O (centres undefined) do in these assays?
ssDAF12 agonist: inactive; DAX1 inh-1: inactive; DAX1 inh-2: inactive; SMARCA2 act: inactive; hgDAF-12 ag: inactive; hcDAF-12 act: inactive

Results for O=CNc1cc(-c2ccccc2)cn2c(-c3ccc(F)c(Cl)c3)cnc12 ?
ssDAF12 agonist: 1.5; DAX1 inh-2: inactive; SMARCA2 act: inactive; hgDAF-12 ag: inactive; hcDAF-12 act: inactive

What do the screens show for `CC(O)(c1ccccc1)c1nc(-c2cccc(C(=O)O)c2)cs1` (centres undefined)?
ssDAF12 agonist: inactive; DAX1 inh-2: inactive; SMARCA2 act: inactive; hgDAF-12 ag: 11; hcDAF-12 act: inactive

Screens (PubChem BioAssay)
